This note sets out measurements from PubChem BioAssay (Tox21).

Structures are written as SMILES. Unmarked numbers belong to inactive results. The call rests on the fitted dose curve; in most records, active means well fitted curve in the direction sought with a large enough effect in the repeat runs; inconclusive means weak or mixed curves; inactive means flat fitted curve, though single readings scatter.
On the % scale 0 is the no-effect control and ±100 the full control effect.

This test in a line: qHTS assay to test for compound auto fluorescence at 590 nm (red) in HEK293 cells (AID 720679). Conditions: red autofluorescence 540/590 nm; series mostly up to 46 µM; fluorescence, % of fluorescent control: at the top concentration. An excerpt: National Center for Advancing Translational Sciences [NCATS]
NIH Chemical Genomics Center [NCGC]
U.S. Environmental Protection Agency [EPA]
National Institutes of Environmental Health Sciences [NIEHS]
National Toxicology Program [NTP]
U.S. Food and Drug Administration [FDA]
Compound auto fluorescence often interferes with screening of the compound library against various biological targets and signaling pathways. Some of these compounds may have fluorophoric properties. Such properties may interfere with the assay outputs resulting in false positives and/or negatives. To decrease such complications and ensure the compound activities are relevant in terms of biological response, the Tox21 10K compound library was screened for auto fluorescence.
From the fluorophores used as reporter signals in our screening assays, the auto fluorescence equivalencies of compounds against three fluorophores have been evaluated: Triamterene, Fluorescein and Rose Bengal sodium for blue, green and red fluorescence, respectively. The fluorescence intensities were measured using Excitation/Emission wavelengths at 405/460nm, 485/535nm and 540/590nm for blue, green and red labels, respectively. This assay includes the red fluorescence data.
Tox21 Assay Protocol Summary:
2,000 HEK293 cells in 5 uL of culture medium containing 10% dialyzed FBS per well were dispensed into black wall/clear bottom 1536-well plates using a Multidrop Combi Dispenser (Thermo Scientific). The assay plates were incubated for 4-5 hr at 37C to allow cell attachment to the well bottom, followed by the transfer of 23 nL compound or DMSO vehicle by a pintool work station (Kalypsys, San Diego, CA). After the assay plates were incubated overnight at 37C and 5% CO2, fluorescence intensities in the assay plates were measured by an Envision (PerkinElmer, Shelton, CT) plate reader using three labels for measuring blue, green and red fluorescence at […] 460, 535 and 590nm respectively.
For orientation: qHTS replaces the single test concentration by a dilution series.
`CCOC(=O)COc1ccc2c(C)c(CCN(CC)CC)c(=O)oc2c1`: the “fluorescence, % of fluorescent control” value was 0.097%.

With `COc1ccc2c(c1)N(C[C@H](C)CN(C)C)c1ccccc1S2`, the “fluorescence, % of fluorescent control” value was -0.14% [at 18.6 µM].

Take `C[Se]CCC(N)C(=O)O` (stereo not given): the “fluorescence, % of fluorescent control” value is 0.197%.

With `CCCN(CC)C(CC)C(=O)Nc1c(C)cccc1C` (stereo not given), the “fluorescence, % of fluorescent control” value is 0.0226%.

In the case of `O=C(O)c1cc2ccccc2c(Cc2c(O)c(C(=O)O)cc3ccccc23)c1O`, the “fluorescence, % of fluorescent control” value was 0.202%.

As to `COc1ccc(CCNC[C@H](O)c2ccc(O)cc2)cc1OC`, the “fluorescence, % of fluorescent control” value was 0.0811%.

`CNC(C)CCC=C(C)C` (stereo not given): the “fluorescence, % of fluorescent control” value is 0.0096%.

Take `CC(C)CN(C[C@@H](O)[C@H](Cc1ccccc1)NC(=O)O[C@@H]1CCOC1)S(=O)(=O)c1ccc(N)cc1`: the “fluorescence, % of fluorescent control” value is 0.0642%.

As to `CNc1cc(OC)c(C(=O)N[C@H]2CCN(Cc3ccccc3)[C@H]2C)cc1Cl`, the “fluorescence, % of fluorescent control” value was -0.0056%.

Take `NC(Cc1ccccc1)C(=O)O` (stereo not given): the “fluorescence, % of fluorescent control” value was -0.109%.

In the case of `C=C1CC[C@H](O)CC1=C/C=C1\CCC[C@]2(C)[C@@H]([C@H](C)CC[C@@H](O)C(C)(C)O)CC[C@@H]12`, the “fluorescence, % of fluorescent control” value was -0.948%.

Turning to `Nc1nc2[nH]cc(CCc3ccc(C(=O)N[C@@H](CCC(=O)O)C(=O)O)cc3)c2c(=O)[nH]1`, the “fluorescence, % of fluorescent control” value was 0.107%.

For the compound `CCN(CC)CCOc1ccc2nc(N(C)C)sc2c1`, the “fluorescence, % of fluorescent control” value is 0.0411%.

On to `CCOC(=O)C1=C[C@@H](OC(CC)CC)[C@H](NC(C)=O)[C@@H](N)C1`, for which the “fluorescence, % of fluorescent control” value was 0.0712%.

As to `CNCC(O)c1ccc(OC(=O)C(C)(C)C)c(OC(=O)C(C)(C)C)c1` (stereo not given), the “fluorescence, % of fluorescent control” value is 0.271% [at 18.6 µM].

In the case of `CCCCCCCCCCCCCCCCCC(=O)OC[C@@H](O)[C@H]1OC[C@H](O)[C@H]1O`, the “fluorescence, % of fluorescent control” value is 0.0678%.

Consider `[O]=[Bi][O]C(=O)[O][Bi]=[O]`, for which the “fluorescence, % of fluorescent control” value is 0.272%.

With `C=C[C@]1(C)C[C@@H](OC(=O)CSC(C)(C)CNC(=O)[C@H](N)C(C)C)[C@]2(C)[C@H](C)CC[C@]3(CCC(=O)[C@H]32)[C@@H](C)[C@@H]1O`, the “fluorescence, % of fluorescent control” value is 0.0276%.

Turning to `C=C[C@]1(C)C[C@@H](OC(=O)CO)[C@]2(C)[C@H](C)CC[C@]3(CCC(=O)[C@H]32)[C@@H](C)[C@@H]1O`, the “fluorescence, % of fluorescent control” value was -0.0561%.

Take `O=C(O)[C@H](CC(=O)N1C[C@H]2CCCC[C@H]2C1)Cc1ccccc1`: the “fluorescence, % of fluorescent control” value is 0.0601%.

For the compound `COC(=O)CC[C@H](N)C(=O)O`, the “fluorescence, % of fluorescent control” value was 0.373%.

`CCC(C)[C@@H](N)C(=O)O` (stereo not given in full): the “fluorescence, % of fluorescent control” value was 0.115%.

Consider `CC1(O)CCC(C(C)(C)O)CC1` (stereo not given), for which the “fluorescence, % of fluorescent control” value was 0.0044%.

`NCc1ccccc1CC(=O)N[C@@H]1C(=O)N2C(C(=O)O)=C(CSc3nnnn3CC(=O)O)CS[C@H]12`: the “fluorescence, % of fluorescent control” value was 0.0248% [at 18.6 µM].

As for `CC(C(=O)O)c1ccc(C2CCCCC2)c2ccccc12` (stereo not given), the “fluorescence, % of fluorescent control” value is -0.124%.

Turning to `CC(=C\c1ccccc1)/C=C1/SC(=S)N(CC(=O)O)C1=O`, the “fluorescence, % of fluorescent control” value was 0.122%.

`O=P(O)(O)C(Sc1ccc(Cl)cc1)P(=O)(O)O`: the “fluorescence, % of fluorescent control” value was -0.774%.

In the case of `O=P(O)(O)OC[C@H](O)CO`, the “fluorescence, % of fluorescent control” value is -1.15%.

`CN(C)CCC=C1c2ccccc2C(C)(C)c2ccccc21`: the “fluorescence, % of fluorescent control” value is -0.276%.

Take `CC1(C)S[C@@H]2[C@H](NC(=O)[C@H](N)c3ccccc3)C(=O)N2[C@H]1C(=O)OCOC(=O)[C@@H]1N2C(=O)C[C@H]2S(=O)(=O)C1(C)C`: the “fluorescence, % of fluorescent control” value is 0.0029%.

As for `CCCCCCCCCCCCCC[n+]1ccc(C)cc1`, the “fluorescence, % of fluorescent control” value was 0.0232%.

`CCOC(=O)Oc1c(OC)cc(C(=O)O[C@@H]2C[C@@H]3CN4CCc5c([nH]c6cc(OC)ccc56)[C@H]4C[C@@H]3[C@H](C(=O)OC)[C@H]2OC)cc1OC`: the “fluorescence, % of fluorescent control” value is -0.0775% [at 18.6 µM].

In the case of `[O]=[Bi][O][Bi]=[O]`, the “fluorescence, % of fluorescent control” value is -0.666%.

For `CC(=O)Oc1c(C)cc(OCC(O)CNC(C)C)c(C)c1C` (stereo not given), the “fluorescence, % of fluorescent control” value was -0.104%.

Turning to `CO/N=C(\C(=O)N[C@@H]1C(=O)N2C(C(=O)OCOC(=O)C(C)(C)C)=C(/C=C\c3scnc3C)CS[C@H]12)c1csc(N)n1`, the “fluorescence, % of fluorescent control” value was 0.0132%.

As to `O=C(CCCN1CCC(n2c(=S)[nH]c3ccccc32)CC1)c1ccc(F)cc1`, the “fluorescence, % of fluorescent control” value is -0.114%.

With `CCOC(=O)[C@H](CCc1ccccc1)N[C@H]1CCCN2CCC[C@@H](C(=O)O)N2C1=O`, the “fluorescence, % of fluorescent control” value is 0.118%.

Regarding `CN1CCN(CCC=C2c3ccccc3Sc3ccc(S(=O)(=O)N(C)C)cc32)CC1`, the “fluorescence, % of fluorescent control” value was 0.0757%.

As to `CN[C@H]1CCc2cc(OC)c(OC)c(OC)c2-c2ccc(OC)c(=O)cc21`, the “fluorescence, % of fluorescent control” value was -0.0408%.

On to `C=C1C(=C/C=C2\CCC[C@]3(C)[C@@H]([C@H](C)CCCC(C)(C)O)CC[C@@H]23)C[C@@H](O)C[C@@H]1O`, for which the “fluorescence, % of fluorescent control” value was 0.0972%.
